High-throughput results from PubChem.
An excerpt weighted towards active compounds, which were near 21% of everything screened.
Pf growth 48h: Primary qHTS for delayed death inhibitors of the malarial parasite plastid, 48 hour incubation. P. falciparum luciferase growth in erythrocytes, 48 h. Potency, µM (top dose mostly 28.7 µM), actives largely listed as inhibitors. hit rate 5.9% among 310,000
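Compounds are pin-transferred into medium, infected erythrocytes (2% hematocrit, 0.1% parasitemia final) are added, and plates sit one parasite generation at 37 C in 5% CO2. Detection reagent is then added and luminescence measured.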
Cycloheximide cs: Cycloheximide Counterscreen for Small Molecule Inhibitors of Shiga Toxin; cell reporter, cycloheximide protein synthesis inhibition counterscreen; max response, %; hit rate 12% among 300,000; AID 2314, 2010; in the data active = max response mostly above about 13%, no sharp cut-off; inactive = mostly below about 14%; note: read at 38.3 µM for the half of the compounds with a filed dose
AMA1 RON2 block: qHTS for Inhibitors of AMA1-RON; Towards Development of Antimalarial Drug Lead: Primary Screen | Plasmodium falciparum AMA1 (3D7) - RON2 peptide interaction | hit rate 0.2% among 360,000 | Potency, µM (highest dose often 58.2 µM), most hits filed as inhibitors | AlphaScreen AMA1-biotinylated RON2 peptide binding; note: nearly all actives have a fitted effect of over 45% in size
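AMA1 (3D7) with his tag at 25 nM final met compounds first, then biotinylated RON2 peptide at 25 nM; detection used donor plus acceptor beads, 10 µg/mL apiece, read by AlphaScreen after 30 min at room temperature.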
Pf growth 96h: Primary qHTS for delayed death inhibitors of the malarial parasite plastid, 96 hour incubation; hit rate 6.9% among 320,000; AID 504834, 2011; Potency, µM (doses to about 28.7 µM), hits mostly inhibitors; P. falciparum luciferase reporter growth, 96 h
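P. falciparum expressing integrated firefly luciferase grown in erythrocytes (2% hematocrit, 0.05% parasitemia final) with compounds for 96 hours at 37 C, 5% CO2. Growth inhibition read as loss of luminescence after adding luciferase detection reagent.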
HCV inh: qHTS Assay for Inhibitors of Hepatitis C Virus (HCV). Huh7.5.1 HCVcc-Cre infection, luciferase reporter, 44 h. Potency, µM (series often up to 41.8 µM), actives largely listed as inhibitors. hit rate 3.4% among 340,000
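Cells seeded at 1,000/well and cultured 4 h, then compounds added followed by HCVcc-Cre virus (~0.5 moi). After 44 h further culture, luciferase substrate was added, plates held 15 min at room temperature, and luminescence read for 15 sec.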
Shiga inhibitor: A qHTS for Small Molecule Inhibitors of Shiga Toxin; Vero cells, Shiga toxin protein synthesis inhibition reporter; inhibition, % at 38.7 µM; hit rate 9.2% among 290,000; AID 2315, 2010; in the data active = inhibition mostly above about 28%, no sharp cut-off; inactive = mostly below about 43%
Each line names hits and unclear results; the compound was inactive in the other large screens. Unless noted, calls come from the whole dose curve; as a rule, active = well fitted curve in the direction sought with a large enough effect; inconclusive = small, poorly fitted or top-dose-only effect, or another doubt; inactive = no such curve, though single readings can be large; an effect the other way counts as inactive or inconclusive.

CC1(C(=O)Nc2ccccc2F)CCN1C(=O)Cc1cc(F)ccc1F (configuration not stated)	none (no result: Pf growth 48h, Cycloheximide cs, Pf growth 96h, HCV inh, Shiga inhibitor)
CCN(CC)c1ccc(C=NCCc2ccc(S(N)(=O)=O)cc2)cc1	none
CCC(C)c1ccc(NC(=O)C/C(C)=N/NC(=O)c2cnccn2)cc1 (configuration not stated)	Cycloheximide cs 24.3, Pf growth 96h inconclusive, Shiga inhibitor 48.1
CCOCCCNC(=O)c1ccc(/C=C2\Oc3ccccc3N(C)C2=O)cc1	Pf growth 48h inconclusive
COc1cc(C(=O)Nc2sc3c(c2C(=O)NCc2ccco2)CCCC3)cc(OC)c1OC	Pf growth 96h 1.7µM, HCV inh inconclusive (no result: Pf growth 48h)
CCC(C)CCN1CCN=C1Nc1ccccc1 (configuration not stated)	none (no result: Cycloheximide cs, Shiga inhibitor)
C=CCNC(=O)c1ccc(-c2ccc([N+](=O)[O-])cc2)o1	Cycloheximide cs 19, Shiga inhibitor active
CC(=O)c1cccc(NC(=O)NCc2ccco2)c1	none (no result: Pf growth 96h)
COc1ccc(C2=CSC3=C(C(=O)c4cccc(S(=O)(=O)N(C)C)c4)CCN23)cc1	Pf growth 96h 8.3µM (no result: Pf growth 48h)
CC1CCN(CCOc2ccc(OCc3ccccc3)cc2)CC1	Cycloheximide cs 39, HCV inh inconclusive, Shiga inhibitor 54
O=C(N/C(=C\c1ccc(Br)cc1)C(=O)N1CCOCC1)c1ccc([N+](=O)[O-])cc1	none
COC(=O)[C@]12CCCCC=C1N(Cc1ccco1)C(=O)[C@H](CC(=O)NCc1ccccc1)C2	none (no result: Pf growth 48h, Cycloheximide cs, Pf growth 96h, HCV inh, Shiga inhibitor)
CC(C(=O)O)c1ccc(N2Cc3ccccc3C2=O)cc1 (configuration not stated)	Shiga inhibitor 72
O=C(O)c1cc(N/N=C/c2ccncc2)ccc1Cl	Cycloheximide cs 21.4, Shiga inhibitor 59.5
O=C(Nc1ccc(OCc2ccccc2)cc1)Nc1nnc([C@H]2C[C@H](O)[C@@H](CO)O2)s1	none (no result: Pf growth 48h, Cycloheximide cs, Pf growth 96h, HCV inh, Shiga inhibitor)
Cc1ccc(NC(=O)NCC(c2ccccc2)N(C)C)cc1 (configuration not stated)	Cycloheximide cs 35.1, Shiga inhibitor 67.9 (no result: Pf growth 48h)
CN(C)CCN1C(=O)C(=O)/C(=C(/O)c2ccc3c(c2)OCCO3)C1c1ccccn1 (configuration not stated)	Cycloheximide cs 42, Shiga inhibitor 102
Cc1ccc(N(Cc2ccccc2)C(=O)c2ccc(C)c(S(=O)(=O)N3CCOCC3)c2)cc1	Pf growth 48h 6.57µM, Pf growth 96h 2.08µM, HCV inh 31.6µM (no result: Cycloheximide cs, Shiga inhibitor)
Cc1nc2ccc(-c3ccccc3)cc2o1	Cycloheximide cs 53
COc1ccccc1Nc1cc(C(=O)NCc2cccnc2)c2ccccc2n1	none
Cc1ccc(-c2nc3ncccn3c2Nc2ccc3c(c2)OCO3)o1	Cycloheximide cs 19.8, Pf growth 96h inconclusive
C#CCNC(=O)C[C@@H]1C[C@@]2(C(=O)OCC)CCCC=C2N(CCC2=CCCCC2)C1=O	none (no result: Pf growth 48h, Cycloheximide cs, Pf growth 96h, HCV inh, Shiga inhibitor)
O=C(Nc1ccccc1)C1=C[C@H](c2ccc(Br)cc2)C[C@H](OCc2ccc(CO)cc2)O1	Cycloheximide cs 41, Pf growth 96h inconclusive, Shiga inhibitor 69
Cc1ccc(CNCC(=O)Nc2ccc(N3CCOCC3)cc2)cc1	none
COc1ccc(C2=Nc3ccc(Br)cc3C(c3ccccc3)N2CC(=O)NN)cc1 (configuration not stated)	Pf growth 48h 13µM
CCOC(=O)c1oc2nc3c(cc2c1N)COC(C)(C)C3	Cycloheximide cs 20, Shiga inhibitor 82
COc1ccc(C2CC(c3cccs3)=NN2S(C)(=O)=O)cc1 (configuration not stated)	Cycloheximide cs 32, Shiga inhibitor 121
Cc1onc(-c2ccccc2)c1C(=O)Nc1cc(C(F)(F)F)ccc1N1CCOCC1	HCV inh inconclusive (no result: Pf growth 48h)
COc1ccc(CCn2c(=N)c(C(=O)NCCN3CCOCC3)cc3c(=O)n4cccc(C)c4nc32)cc1OC	Pf growth 48h 0.74µM, Pf growth 96h 0.41µM, HCV inh inconclusive
Cc1ccc(S(=O)(=O)N2[C@@H](c3ccc(Cl)cc3)C(C(=O)OC(C)(C)C)=CC[C@H]2c2ccc(Cl)c(Cl)c2)cc1	none (no result: Pf growth 48h, Cycloheximide cs, Pf growth 96h, HCV inh, Shiga inhibitor)
